The supplement of paper PMC11383364
± gives the standard deviation of the averaged measurements.

Test system: SUM149
Experiment: percent difference in area under dose-response curve of relative cell number, RPMI vs HPLM; higher = drug relatively more effective in HPLM than RPMI (negative = less effective in HPLM)
Conditions: treatment time: 72 h; dose range: 10-point, 1 nM to 20 µM; media compared: RPMI vs HPLM

Row | SMILES | percent difference in area under dose-response curve
1 | COc1cc(OC)c(/C=C/S(=O)(=O)Cc2ccc(OC)c(NCC(=O)O)c2)c(OC)c1 [Rigosertib] | -46.7%
2 | NC(=O)c1[nH]nc([C@@H]2O[C@H](CO)[C@@H](O)[C@H]2O)c1O [Pyrazofurin] | 5.89%
3 | Cc1ccc(-c2cc(C(F)(F)F)nn2-c2ccc(S(N)(=O)=O)cc2)cc1 [Celecoxib] | 1.54 ± 3%
4 | Cc1cc(N2CCOCC2)cc2[nH]c(-c3c(NC[C@@H](O)c4cccc(Cl)c4)cc[nH]c3=O)nc12 | -6.07%
5 | Cn1cnc([N+](=O)[O-])c1Sc1ncnc2[nH]cnc12 [Azathioprine] | -50.6%
6 | CC1(COc2ccc3c(c2)ncn3-c2ccc3cccc(N4CCC(N)CC4)c3n2)COC1 [Crenolanib] | -11.6%
7 | CC/C(=C(\c1ccccc1)c1ccc(OCCN(C)C)cc1)c1ccccc1 [Tamoxifen_Citrate] | -4.18%
8 | N#CC[C@H](C1CCCC1)n1cc(-c2ncnc3[nH]ccc23)cn1 [SRuxolitinib] | -0.914%
9 | COc1cc(Nc2ncc3c(n2)-c2ccc(Cl)cc2C(c2c(F)cccc2OC)=NC3)ccc1C(=O)O | -13.5%
10 | O=c1cnn([C@@H]2O[C@H](CO)[C@@H](O)[C@H]2O)c(=O)[nH]1 [6_Azauridine] | 15.1%
11 | CS(=O)(=O)CCNCc1ccc(-c2ccc3ncnc(Nc4ccc(OCc5cccc(F)c5)c(Cl)c4)c3c2)o1 [Lapatinib_Ditosylate] | -5.86%
12 | CCOc1ccn(-c2ccc(F)cc2)c(=O)c1C(=O)Nc1ccc(Oc2ccnc(N)c2Cl)c(F)c1 | -1.99%
13 | CC(C)(C)C(=O)Nc1ccc2c(c1)C(=O)C(=O)c1ccccc1-2 | 2.11%
14 | S=c1[nH]cnc2nc[nH]c12 [Mercaptopurine] | -43.4%
15 | Nc1nc(F)nc2c1ncn2[C@@H]1O[C@H](COP(=O)(O)O)[C@@H](O)[C@@H]1O [Fludarabine_Phosphate] | -16.9%
16 | COc1c(C)c2c(c(O)c1C/C=C(\C)CCC(=O)O)C(=O)OC2 [Mycophenolic_Acid] | -8.4%
17 | C[C@@H]1CN(CC(=O)Nc2ccc3c(c2)Cc2cccc(-c4cc(=O)cc(N5CCOCC5)o4)c2S3)C[C@H](C)O1 | -5.04%

Row | SMILES | percent difference in area under dose-response curve
18 | Cc1nc(Nc2ncc(C(=O)Nc3c(C)cccc3Cl)s2)cc(N2CCN(CCO)CC2)n1 [Dasatinib] | 41.7%
19 | Nc1ccn([C@@H]2C=C(CO)[C@@H](O)[C@H]2O)c(=O)n1 [Cyclopentenyl_cytosine] | 2.58%
20 | CC1(C)C=C(CN2C/C(=C\c3ccc(F)cc3)C(=O)/C(=C/c3ccc(F)cc3)C2)C(C)(C)N1O | 2.04%
21 | Oc1cccc(-c2nc(N3CCOCC3)c3oc4ncccc4c3n2)c1 | 3.18%
22 | N#CC[C@H](C1CCCC1)n1cc(-c2ncnc3[nH]ccc23)cn1 [Ruxolitinib] | -7.13%
23 | Nc1nc(Cl)nc2c1ncn2[C@@H]1O[C@H](CO)[C@@H](O)[C@@H]1F [Clofarabine] | -18.6%
24 | CN(C)Cc1c(C(=O)NCCOc2ccc(C(=O)NO)cc2)oc2ccccc12 | 0.731%
25 | O=C(Nc1ccc(OC(F)(F)F)cc1)c1sccc1NCc1ccnc2ccccc12 | 6.56%
26 | CC[C@@]1(O)C(=O)OCc2c1cc1n(c2=O)Cc2cc3c(CN(C)C)c(O)ccc3nc2-1 [Topotecan_HCl] | -48.7%
27 | Nc1ncn([C@H]2C[C@H](O)[C@@H](CO)O2)c(=O)n1 [Decitabine] | -25.4%
28 | Oc1ccc(Nc2nc(-c3ccc(Cl)cc3)cs2)cc1 | 6.02%
29 | CC(C)=CCC1=C(O)C(=O)c2ccccc2C1=O [Lapachol] | 10.9%
30 | Nc1nc(=S)c2[nH]cnc2[nH]1 [6_Thioguanine] | -37.9%
31 | CC(C)c1cc(C(C)C)c(CC(=O)NS(=O)(=O)Oc2c(C(C)C)cccc2C(C)C)c(C(C)C)c1 [Avasimibe] | -0.523%
32 | COc1cccc2c1C(=O)c1c(O)c3c(c(O)c1C2=O)C[C@@](O)(C(=O)CO)C[C@@H]3O[C@H]1C[C@H](N)[C@@H](O)[C@H](C)O1 [Epirubicin_HCl] | -23.5%
33 | Nc1nc2c(c(=O)[nH]1)C[C@@H](CCc1ccc(C(=O)N[C@@H](CCC(=O)O)C(=O)O)cc1)CN2 [Lometrexol] | -68%
34 | CC1(C)C(N(O)C(=O)Nc2ccc(Cl)cc2)N(c2ccc(Cl)cc2)C(=O)N1CC(=O)NN=CC=Cc1ccc([N+](=O)[O-])o1 (centres undefined) [Eeyarestatin_I] | -5.38%
